The results in this text go back to PubChem BioAssay (NCI).

A short description of experiment [1]: NCI Yeast Anticancer Drug Screen. Data for the rad50 strain (AID 155).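 Note: 0% = growth of vehicle-only cultures of the same strain.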 The settings on record: S. cerevisiae rad50 strain growth inhibition, hits give high values. A digest of the protocol:
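A DNA repair-deficient yeast mutant serves as the test organism; compound-induced growth inhibition is calculated against vehicle-treated cells.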

Experiment [2] in a line: NCI Yeast Anticancer Drug Screen. Data for the mec2-1 strain (AID 157). The settings on record: S. cerevisiae mec2-1 strain, hits give high values. A digest of the protocol: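 Yeast mec2-1 mutant treated with compound. Readout: growth inhibition vs vehicle controls.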
Experiment [3] is described as follows: NCI Yeast Anticancer Drug Screen. Data for the sgs1 mgt1 strain (AID 161).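 Note: 0% = growth of cultures given vehicle only.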 The settings on record: S. cerevisiae sgs1 mgt1 strain, hits give high values. A digest of the protocol: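 Genetically altered yeast, compound exposure, growth inhibition relative to vehicle.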
Experiment [4] in a line: NCI Yeast Anticancer Drug Screen. Data for the cln2 rad14 strain (AID 165).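 Note: 0% = growth equal to vehicle treated cultures.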 The settings on record: S. cerevisiae cln2 rad14 strain, hits give high values. A digest of the protocol:
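cln2 rad14 yeast strain; compound exposure; growth inhibition read vs vehicle controls.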

The nature of experiment [5]: NCI Yeast Anticancer Drug Screen. Data for the bub3 strain (AID 167). The settings on record: S. cerevisiae bub3 mutant strain, hits give high values. In short, it runs like this:
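Inhibition values come from growth of compound-treated mutant yeast normalised to vehicle-treated controls.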

A short description of experiment [6]: NCI Yeast Anticancer Drug Screen. Data for the mlh1 rad18 strain (AID 175). The settings on record: S. cerevisiae mlh1 rad18 strain growth inhibition, hits give high values. In short, it runs like this:
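Yeast w/ defined DNA-repair lesions; compound exposure; growth vs vehicle controls → % inhibition.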

[7] abbreviates: at 5.0 µM (retest, dose inferred, filed as 0.5).
Setting [8] is: at 50.0 µM (retest, dose inferred, filed as 5.0).

The structures appear in SMILES notation. This is part of a sample that, as a whole, favours compounds with a hit. Of some 79,000 tested, about 15% had one in any assay. Values without a mark were called inactive. Calls of active or inactive are those of the source. Cut-off read from the data, not from the text of the source: active = growth inhibition above about 70%; inactive = the rest.

Consider `O=C(O)c1nc2cc(C(F)(F)F)ccc2nc1Nc1ccc(Cl)c(Cl)c1`, for which the growth inhibition in experiment [1] (setting [7]) was 23%; in experiment [1] (setting [8]) it was 77% (active); in experiment [1] (at 50.0 µM), 86% (active); in experiment [2] (setting [7]), 19%; in experiment [2] (setting [8]) it was 90% (active); in experiment [2] (at 50.0 µM), 80.3% (active). For the same molecule, the growth inhibition in experiment [3] (setting [7]) was -16%; in experiment [3] (setting [8]), 52%; in experiment [3] (at 50.0 µM), 48.8%; in experiment [4] (setting [7]), -7%; in experiment [4] (setting [8]), 85% (active); in experiment [4] (at 50.0 µM), 76.5% (active). The growth inhibition in experiment [5] (setting [7]) was 16%; in experiment [5] (setting [8]), 64%; in experiment [5] (at 50.0 µM) it was 55.1%; in experiment [6] (setting [7]), 19%; in experiment [6] (setting [8]), 87% (active); in experiment [6] (at 50.0 µM), 79.1% (active).

With `CC1=CC(=O)CC(c2ccccc2)C1` (configuration not stated), the growth inhibition is 43% in experiment [1] (setting [7]); 98% (active) in experiment [1] (setting [8]); 97.6% (active) in experiment [1] (at 50.0 µM); 30% in experiment [2] (setting [7]); 99% (active) in experiment [2] (setting [8]); 98.3% (active) in experiment [2] (at 50.0 µM). Besides, the growth inhibition was 22% in experiment [3] (setting [7]); 99% (active) in experiment [3] (setting [8]); 98.7% (active) in experiment [3] (at 50.0 µM); 11% in experiment [4] (setting [7]); 97% (active) in experiment [4] (setting [8]); 92.5% (active) in experiment [4] (at 50.0 µM). For the same molecule, the growth inhibition in experiment [5] (setting [7]) is 31%; in experiment [5] (setting [8]) it was 99% (active); in experiment [5] (at 50.0 µM), 98.7% (active); in experiment [6] (setting [7]), 55%; in experiment [6] (setting [8]) it was 99% (active); in experiment [6] (at 50.0 µM), 98.3% (active).

Turning to `COc1ccc2c(C)cc(N/N=C(\C)c3ccccn3)nc2c1`, the growth inhibition in experiment [1] (setting [7]) is 2%; in experiment [1] (setting [8]) it was 57%; in experiment [1] (at 50.0 µM), 99.5% (active); in experiment [2] (setting [7]) it was -3%; in experiment [2] (setting [8]), 51%; in experiment [2] (at 50.0 µM), 99.7% (active). Moreover, the growth inhibition was 7% in experiment [3] (setting [7]); 42% in experiment [3] (setting [8]); 99.6% (active) in experiment [3] (at 50.0 µM); -6% in experiment [4] (setting [7]); 28% in experiment [4] (setting [8]); 99.5% (active) in experiment [4] (at 50.0 µM). Besides, the growth inhibition in experiment [5] (setting [7]) is 0%; in experiment [5] (setting [8]), 67%; in experiment [5] (at 50.0 µM), 99.7% (active); in experiment [6] (setting [7]), -2%; in experiment [6] (setting [8]) it was 57%; in experiment [6] (at 50.0 µM), 99.5% (active).

As to `Cc1cc(Nc2ccc(N=Nc3ccc(O)c4ncccc34)cc2)nc(C)n1`, the growth inhibition in experiment [1] (setting [7]) was 1%; in experiment [1] (setting [8]) it was 31%; in experiment [1] (at 50.0 µM), 71.1% (active); in experiment [2] (setting [7]), -4%; in experiment [2] (setting [8]), 21%; in experiment [2] (at 50.0 µM) it was 52.5%. In addition, the growth inhibition is -2% in experiment [3] (setting [7]); 35% in experiment [3] (setting [8]); 47.9% in experiment [3] (at 50.0 µM); -41% in experiment [4] (setting [7]); 6% in experiment [4] (setting [8]); 23% in experiment [4] (at 50.0 µM). Also, the growth inhibition in experiment [5] (setting [7]) is 5%; in experiment [5] (setting [8]), 4%; in experiment [5] (at 50.0 µM), 60.9%; in experiment [6] (setting [7]), 0%; in experiment [6] (setting [8]), 37%; in experiment [6] (at 50.0 µM), 75.5% (active).

As for `O=c1oc2ccccc2c(O)c1/C=N/C(=S)NCCc1ccccc1`, the growth inhibition in experiment [1] (setting [7]) was 29%; in experiment [1] (setting [8]), 88% (active); in experiment [1] (at 50.0 µM), -11.6%; in experiment [2] (setting [7]) it was 30%; in experiment [2] (setting [8]) it was 95% (active); in experiment [2] (at 50.0 µM) it was -22.4%. The growth inhibition is 32% in experiment [3] (setting [7]); 92% (active) in experiment [3] (setting [8]); -6.05% in experiment [3] (at 50.0 µM); 26% in experiment [4] (setting [7]); 40% in experiment [4] (setting [8]); -27.8% in experiment [4] (at 50.0 µM). Also, the growth inhibition in experiment [5] (setting [7]) was 44%; in experiment [5] (setting [8]), 96% (active); in experiment [5] (at 50.0 µM), -10.2%; in experiment [6] (setting [7]), 32%; in experiment [6] (setting [8]), 93% (active); in experiment [6] (at 50.0 µM) it was -5.75%.

For `CCOc1ccc2c(ccc(/C=C\c3cc(C)c4cccnc4c3O)[n+]2C)c1`, the growth inhibition was 91% (active) in experiment [1] (setting [7]); 92% (active) in experiment [1] (setting [8]); 87.3% (active) in experiment [1] (at 50.0 µM); 81% (active) in experiment [2] (setting [7]); 91% (active) in experiment [2] (setting [8]); 89.2% (active) in experiment [2] (at 50.0 µM). In addition, the growth inhibition was 87% (active) in experiment [3] (setting [7]); 93% (active) in experiment [3] (setting [8]); 90% (active) in experiment [3] (at 50.0 µM); 67% in experiment [4] (setting [7]); 87% (active) in experiment [4] (setting [8]); 86.8% (active) in experiment [4] (at 50.0 µM). Moreover, the growth inhibition in experiment [5] (setting [7]) is 59%; in experiment [5] (setting [8]), 91% (active); in experiment [5] (at 50.0 µM), 82.8% (active); in experiment [6] (setting [7]), 95% (active); in experiment [6] (setting [8]) it was 93% (active); in experiment [6] (at 50.0 µM), 89% (active).

Turning to `O=C1Nc2c(Cl)cc(Cl)cc2/C1=N/N=C/c1ccccc1O`, the growth inhibition in experiment [1] (setting [7]) was 12%; in experiment [1] (setting [8]), 41%; in experiment [1] (at 50.0 µM) it was 3.5%; in experiment [2] (setting [7]), 13%; in experiment [2] (setting [8]), 42%; in experiment [2] (at 50.0 µM), 17.1%. Further, the growth inhibition was 10% in experiment [3] (setting [7]); 41% in experiment [3] (setting [8]); 87.2% (active) in experiment [3] (at 50.0 µM); 15% in experiment [4] (setting [7]); 48% in experiment [4] (setting [8]); 89.8% (active) in experiment [4] (at 50.0 µM). Besides, the growth inhibition was 18% in experiment [5] (setting [7]); 54% in experiment [5] (setting [8]); 88.2% (active) in experiment [5] (at 50.0 µM); 15% in experiment [6] (setting [7]); 72% (active) in experiment [6] (setting [8]); 91% (active) in experiment [6] (at 50.0 µM).

For the molecule `O=C(CC1CCCC(CC(=O)c2ccccc2)N1CCc1ccccc1)c1ccccc1` (configuration not stated), the growth inhibition in experiment [1] (setting [7]) was 39%; in experiment [1] (setting [8]), 97% (active); in experiment [1] (at 50.0 µM), 89.7% (active); in experiment [2] (setting [7]), 23%; in experiment [2] (setting [8]) it was 99% (active); in experiment [2] (at 50.0 µM), 90.6% (active). The growth inhibition was 41% in experiment [3] (setting [7]); 98% (active) in experiment [3] (setting [8]); 92.8% (active) in experiment [3] (at 50.0 µM); 27% in experiment [4] (setting [7]); 97% (active) in experiment [4] (setting [8]); 91.8% (active) in experiment [4] (at 50.0 µM). For the same molecule, the growth inhibition in experiment [5] (setting [7]) is 41%; in experiment [5] (setting [8]), 98% (active); in experiment [5] (at 50.0 µM), 89.7% (active); in experiment [6] (setting [7]) it was 34%; in experiment [6] (setting [8]), 98% (active); in experiment [6] (at 50.0 µM) it was 89.2% (active).

As to `Cc1c(N)nc(C(CC(N)=O)NCC(N)C(N)=O)nc1C(=O)NC(C(=O)NC(C)C(O)C(C)C(=O)NC(C(=O)NCCc1nc(-c2nc(C(=O)NCCCNC(C)c3ccccc3)cs2)cs1)C(C)O)C(OC1OC(CO)C(O)C(O)C1OC1OC(CO)C(O)C(OC(N)=O)C1O)c1cnc[nH]1` (configuration not stated), the growth inhibition was 97% (active) in experiment [1] (setting [7]); 98% (active) in experiment [1] (setting [8]); 92.2% (active) in experiment [1] (at 50.0 µM); 97% (active) in experiment [2] (setting [7]); 99% (active) in experiment [2] (setting [8]); 93.5% (active) in experiment [2] (at 50.0 µM). Further, the growth inhibition in experiment [3] (setting [7]) is 95% (active); in experiment [3] (setting [8]), 98% (active); in experiment [3] (at 50.0 µM), 93.5% (active); in experiment [4] (setting [7]) it was 85% (active); in experiment [4] (setting [8]), 93% (active); in experiment [4] (at 50.0 µM) it was 90.4% (active). Moreover, the growth inhibition was 93% (active) in experiment [5] (setting [7]); 98% (active) in experiment [5] (setting [8]); 93.3% (active) in experiment [5] (at 50.0 µM); 98% (active) in experiment [6] (setting [7]); 99% (active) in experiment [6] (setting [8]); 92.2% (active) in experiment [6] (at 50.0 µM).
